DT40 TDP1 CPT: DT40-hTDP1 cell growth loss with CPT; chicken DT40 Tdp1-/-;hTDP1 cells + 20 nM CPT, ATP luminescence, 48 h; Potency, µM (highest dose often 46.2 µM), usual class: inhibitors; 420,000 tested, 12% active; note: nearly all actives have a fitted effect of over 55% in size
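Cell growth measured by CellTiter-Glo luminescence after a minimum 48 h, 37 C compound exposure with 20 nM CPT in Tdp1-knockout DT40 cells stably expressing hTDP1, seeded 400/well; qHTS titration format.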
HT1080 IDH1KD tx: kills HT-1080 cells with IDH1 knockdown. HT-1080 IDH1 knockdown viability, ATP luminescence, 48 h. Potency, µM (doses to about 46.1 µM), actives largely listed as cytotoxic. 360,000 tested, 2% active
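IDH1KD HT-1080 cells, 750/well, RPMI + 5% FBS; compound pinned after 2 h settling; 48 h, 37 °C; CellTiter-Glo luminescence; % activity normalised to DMSO and no-cell wells; curves fitted, classed by r2 and efficacy.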
IL-1B inflam inh: inhibitors of inflammasome signaling (IL-1 beta secretion) | THP-1 LPS/ATP IL-1B secretion, AlphaLISA, 16 h; active compounds read low | activity change, % at 57.5 µM | 360,000 tested, 4.7% active | AID 743279; in the data active = activity change below about -50%; inconclusive = mostly about -30% to -49%
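THP-1 cells pretreated 1 hr with compounds (up to 57.5 uM final), then stimulated with LPS (250 ng/mL final) plus ATP (1.25 mM final); secreted IL-1B measured by AlphaLISA after 16 hr, decreased signal indicating inhibition.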
HT1080NT lethal: kills 2HG-producing HT-1080-NT fibrosarcoma cells. HT-1080-NT fibrosarcoma viability, CellTiter-Glo ATP luminescence, 48 h. Potency, µM (titrated, usually from 46.1 µM), most hits filed as cytotoxic. 360,000 tested, 1.6% active. AID 686970;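 note: NT is the 2HG producing partner of a matched IDH1 knockdown line; nearly all actives have a fitted effect of over 55% in size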
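Toxicity toward the 2HG-producing NT line was scored as %Activity, normalised to DMSO and no-cell wells, from CellTiter-Glo luminescence after 48 hours' treatment.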
DT40 TDP1 no CPT: qHTS for Inhibitors of human tyrosyl-DNA phosphodiesterase 1 (TDP1): qHTS in cells in absence of CPT; DT40 Tdp1-/- hTDP1 cells, no CPT, ATP luminescence, 48 h; Potency, µM (series often up to 46.2 µM), hits mostly inhibitors; 420,000 tested, 15% active; note: nearly all actives have a fitted effect of over 55% in size
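Camptothecin absent (DMSO only). Human TDP1-complemented DT40 knockout cells, 400 cells/well, 37 °C for minimum 48 hr; ATP measured via CellTiter-Glo, 30 min dark incubation, luminescence.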
Of the large screens only hits and unclear results are named; the others gave an inactive call. Shown are actives, neighbours in structure and some others; about 19% of the full set was active somewhere. Unless noted, calls come from the whole dose curve; as a rule, active = well fitted curve in the direction sought with a large enough effect; inconclusive = small, poorly fitted or top-dose-only effect, or another doubt; inactive = no such curve, though single readings can be large; an effect the other way counts as inactive or inconclusive.

CCOc1ccc(C(=O)Nc2cccc(NC(=O)c3ccco3)c2)cc1Cl	DT40 TDP1 CPT inconclusive, DT40 TDP1 no CPT 16µM (no result: HT1080 IDH1KD tx, IL-1B inflam inh, HT1080NT lethal)
O=S(=O)(c1ccccc1)N1CCN(c2ncnc3sc(-c4ccccc4)cc23)CC1	DT40 TDP1 CPT 21µM, DT40 TDP1 no CPT 12µM
O=C1CCC/C(=N\NC(=O)c2ccc(CSc3cccc4cccnc34)cc2)C1	none
CCOc1ccccc1NC(=O)c1ccc2c(=O)n3c(nc2c1)CCCCC3	DT40 TDP1 CPT 16.4µM, IL-1B inflam inh inconclusive, DT40 TDP1 no CPT inconclusive
COc1ccc(CNC(=O)C2=CC(c3ccc(OC)cc3)=NS(=O)(=O)N2C)cc1	none
O=C1/C(=C/c2cccnc2)SC(=S)N1c1ccc(O)cc1	IL-1B inflam inh -99, HT1080NT lethal inconclusive, DT40 TDP1 no CPT inconclusive
Cc1cc(=O)n(Cc2c(F)cccc2Cl)c2c1c(C)nn2-c1cccc(F)c1	none (no result: HT1080 IDH1KD tx, IL-1B inflam inh, HT1080NT lethal)
COc1ccc(-c2nc(CS(=O)CC(=O)NC3CCCc4ccccc43)c(C)o2)cc1OC (centres undefined)	DT40 TDP1 CPT inconclusive, DT40 TDP1 no CPT inconclusive
CCOC(=O)/C=C1\CN(Cc2cc(OC)c(OC)c(OC)c2)S(=O)(=O)c2ccc(C(F)(F)F)cc21	DT40 TDP1 CPT 23µM, DT40 TDP1 no CPT 12µM
CCCCn1c(N)c(N(CC(C)C)C(=O)c2cccc(S(=O)(=O)N3CCN(C)CC3)c2)c(=O)[nH]c1=O	none
C=CCSc1n[nH]c(-c2ccc(OCCC)cc2)n1	DT40 TDP1 CPT 29µM, HT1080 IDH1KD tx 8.9µM, HT1080NT lethal 7.1µM, DT40 TDP1 no CPT 16µM
COc1ccc(N2CC(C(=O)Nc3c(C(N)=O)oc4ccccc34)CC2=O)cc1 (centres undefined)	none
CCOc1ccccc1NC(=O)C(CC(C)C)NC(=O)C1CCC(C)CC1 (centres undefined)	DT40 TDP1 CPT 18.4µM, DT40 TDP1 no CPT inconclusive
CCc1ccc(-c2nc(CN3CCC(C(=O)N4CCN(c5ccccc5)CC4)CC3)c(C)o2)cc1	DT40 TDP1 CPT inconclusive, IL-1B inflam inh inconclusive, DT40 TDP1 no CPT 16.4µM
NNC(=O)c1ccc(COc2ccc3ccccc3c2)cc1	DT40 TDP1 CPT inconclusive, HT1080NT lethal inconclusive, DT40 TDP1 no CPT 21µM
Nc1ccc(Cc2ccc(N)c(O)c2)cc1O	DT40 TDP1 CPT 23µM, DT40 TDP1 no CPT inconclusive
O=C(c1cc2nc(-c3ccc(F)cc3)cc(C(F)(F)F)n2n1)N1CCCCC1c1cccnc1 (centres undefined)	DT40 TDP1 CPT 13µM, HT1080 IDH1KD tx 18µM, IL-1B inflam inh -62, HT1080NT lethal inconclusive, DT40 TDP1 no CPT 9.2µM
CCCCC[C@@H](C)N1C[C@@H](COCc2ccccc2)Oc2cc(N3CCC[C@H]3C(N)=O)ccc2S1(=O)=O	DT40 TDP1 CPT inconclusive, HT1080 IDH1KD tx inconclusive, HT1080NT lethal inconclusive, DT40 TDP1 no CPT 16µM
CCN1C(=O)[C@H]2[C@@H](c3ccc(-c4ccc5c(c4)OCO5)c(OC)c3)N[C@@](Cc3ccccc3)(C(=O)OC)[C@H]2C1=O	DT40 TDP1 CPT inconclusive, DT40 TDP1 no CPT inconclusive
COCc1cc(=O)n2[nH]c(-c3cccs3)cc2n1	none
Cc1c(C(=O)CN2CCN(c3ccccc3)CC2)c2ccccc2n1C	DT40 TDP1 CPT inconclusive, DT40 TDP1 no CPT inconclusive
CCOC(=O)c1sc2ncnc(N3CCN(C)CC3)c2c1C	DT40 TDP1 CPT inconclusive, IL-1B inflam inh inconclusive, DT40 TDP1 no CPT inconclusive
COc1ccc2[nH]c3c(c2c1)CCN1C(=O)C(CC(=O)NCCCN(C)C)C[C@H](C(=O)N(C(C)C)C(C)C)[C@@]31C (some centres undefined)	none
CCC(Sc1nnc2c(n1)[nH]c1ccccc12)C(=O)Nc1ccccc1OC (centres undefined)	DT40 TDP1 CPT inconclusive, DT40 TDP1 no CPT 21µM (no result: HT1080 IDH1KD tx, IL-1B inflam inh, HT1080NT lethal)
CN1CCCC2(CCCN(Cc3nc(Cc4cccc(C(F)(F)F)c4)no3)C2)C1 (centres undefined)	IL-1B inflam inh -75, DT40 TDP1 no CPT inconclusive
COc1cccc(-n2nnnc2SCC(=O)Nc2ccc(NC(C)=O)cc2)c1	DT40 TDP1 CPT inconclusive, DT40 TDP1 no CPT 23µM
COC(=O)c1sccc1NC(=O)CN(C)NS(=O)(=O)c1ccc(F)cc1	DT40 TDP1 CPT 18µM, HT1080NT lethal inconclusive, DT40 TDP1 no CPT inconclusive
Fc1ccc(Nc2nc3ccccc3n3cnnc23)c(F)c1	none (no result: HT1080 IDH1KD tx, IL-1B inflam inh, HT1080NT lethal)
COc1ccc2c(c1OC)C(=O)N1N=C(c3ccc(Cl)cc3)CC21 (centres undefined)	IL-1B inflam inh -82, DT40 TDP1 no CPT inconclusive
CCN(C[C@H]1N[C@@](Cc2ccccc2)(C(=O)OC)[C@H]2C(=O)N(Cc3ccccc3)C(=O)[C@@H]12)S(=O)(=O)c1ccc(-c2ccccc2)cc1	none
COc1ccccc1NC(=O)CSCc1cc(=O)c2c(C)cc(C)cc2[nH]1	DT40 TDP1 no CPT inconclusive (no result: HT1080 IDH1KD tx, IL-1B inflam inh, HT1080NT lethal)
CCOC(=O)CN1C(c2ccc(O)cc2)Nc2ccc(Br)cc2C1c1ccccc1 (centres undefined)	DT40 TDP1 CPT 15µM, HT1080 IDH1KD tx inconclusive, IL-1B inflam inh -102, HT1080NT lethal 16µM, DT40 TDP1 no CPT inconclusive
Cc1nn(CC(=O)Nc2ccccc2F)c(=O)c2c(C)n(-c3ccc(Cl)cc3)nc12	DT40 TDP1 CPT 23µM, DT40 TDP1 no CPT inconclusive (no result: HT1080 IDH1KD tx, IL-1B inflam inh, HT1080NT lethal)
COc1ccc(-c2ccc3c(c2)C2CC3CCN2)cc1 (centres undefined)	none
CCCCc1[nH]nc2c1C1(C(=O)N(CC)c3ccccc31)C(C#N)=C(N)O2 (centres undefined)	none
COc1ccc(/C=N/NC(=O)c2ccn[nH]2)cc1COc1ccc(F)cc1	DT40 TDP1 CPT 16.4µM, DT40 TDP1 no CPT inconclusive
CCOc1ccc(OCc2cccc(C(=O)N3CCOCC3)c2)cc1	DT40 TDP1 CPT inconclusive
O=C(c1ccc2c(c1)N(Cc1ccccc1)C(=O)c1ccccc1S2(=O)=O)N1CCOCC1	none (no result: HT1080 IDH1KD tx, IL-1B inflam inh, HT1080NT lethal)
COc1ccc(-c2cc(C(=O)NCC(C)C)no2)cc1	none
O=C(Nc1ccc(Cl)cc1)Nc1nnc(CSCc2ccc(Cl)cc2)s1	DT40 TDP1 CPT 2.6µM, IL-1B inflam inh -61, DT40 TDP1 no CPT 4.1µM
CCn1nc(C)cc1C(=O)N1CCCC(C(=O)c2ccc(Oc3ccccc3)cc2)C1 (centres undefined)	DT40 TDP1 CPT inconclusive, DT40 TDP1 no CPT inconclusive
COC(=O)c1ccccc1NC(=S)NC(=O)c1ccc2ccccc2c1	DT40 TDP1 CPT inconclusive, DT40 TDP1 no CPT inconclusive
COc1ccc(-c2csc3ncnc(N4CCN(S(=O)(=O)c5ccc(C(C)=O)cc5)CC4)c23)cc1	DT40 TDP1 CPT inconclusive, HT1080 IDH1KD tx inconclusive, IL-1B inflam inh -74.2, DT40 TDP1 no CPT inconclusive
COc1cc(C(O)c2nc(-c3ccccc3OC)cs2)ccc1F (centres undefined)	DT40 TDP1 CPT inconclusive, HT1080NT lethal inconclusive, DT40 TDP1 no CPT inconclusive
N#Cc1ccc(C23CC4(C2)[C@H](CN(Cc2ccc(C(F)(F)F)cc2)[C@@H]4c2ccccc2)C3c2ccc(C(F)(F)F)cc2)cc1 (some centres undefined)	DT40 TDP1 CPT inconclusive, DT40 TDP1 no CPT 21µM
